This is a sample that favours compounds with a hit; in the whole collection about 19% have one here.
TDP1 cell CPT = qHTS for Inhibitors of human tyrosyl-DNA phosphodiesterase 1 (TDP1): qHTS in cells in presence of CPT; chicken DT40 Tdp1-/-;hTDP1 cells + 20 nM CPT, ATP luminescence, 48 h; Potency, µM (series often up to 46.2 µM), for inactives: at the top dose activity change, negative = growth inhibition, most hits filed as inhibitors; actives 12% (n = 420,000); note: potency is the fitted concentration of half-maximal effect; nearly all actives have a fitted effect of over 55% in size
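Chicken DT40 Tdp1-/- cells complemented with human TDP1, 400 cells/well, exposed to compounds plus 20 nM camptothecin for at least 48 h at 37 C; viability read as ATP content by CellTiter-Glo luminescence.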
TDP1 cell noCPT = qHTS for Inhibitors of human tyrosyl-DNA phosphodiesterase 1 (TDP1): qHTS in cells in absence of CPT; DT40 Tdp1-/- hTDP1 cells, no CPT, ATP luminescence, 48 h; Potency, µM (series often up to 46.2 µM), without a hit: at the highest dose activity change, negative = growth inhibition, usual class: inhibitors; actives 15% (n = 420,000); AID 686978, 2013; note: potency is the fitted concentration of half-maximal effect; nearly all actives have a fitted effect of over 55% in size
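Camptothecin absent (DMSO only). Human TDP1-complemented DT40 knockout cells, 400 cells/well, 37 °C for minimum 48 hr; ATP measured via CellTiter-Glo, 30 min dark incubation, luminescence.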
HT1080 IDH1KD tx = qHTS for induction of synthetic lethality in tumor cells producing 2HG: qHTS for the HT-1080-IDH1KD cell line; HT-1080 IDH1 knockdown viability, ATP luminescence, 48 h; Potency, µM (series often up to 46.1 µM), inactives show at the highest dose activity, negative = toxicity, most hits filed as cytotoxic; actives 2% (n = 360,000);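 note: potency is the fitted concentration of half-maximal effect; 0% = DMSO wells and -100% = cell-free medium wells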
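Viability of IDH1-knockdown HT-1080 fibrosarcoma cells was assessed by CellTiter-Glo after 48 h at 37 °C with titrated compound; concentration-effect curves were classified by fit quality and response size.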
HT1080-NT tox = qHTS for induction of synthetic lethality in tumor cells producing 2HG: qHTS for the HT-1080-NT fibrosarcoma cell line; HT-1080-NT fibrosarcoma viability, CellTiter-Glo ATP luminescence, 48 h; Potency, µM (titrated, usually from 46.1 µM), without a hit: at the top dose activity, negative = less viability, actives largely listed as cytotoxic; actives 1.6% (n = 360,000);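 note: NT is the 2HG producing partner of a matched IDH1 knockdown line; potency is the fitted concentration of half-maximal effect; 0% = DMSO-treated cells and -100% = media-only wells without cells; nearly all actives have a fitted effect of over 55% in size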
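Compounds were tested in concentration-response format on HT-1080-NT cells for 48 hours at 37 degrees C. Cell viability came from CellTiter-Glo luminescence; curves were classified by r2, response magnitude and activity.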
IL1B secr inh = qHTS for Inhibitors of Inflammasome Signaling: IL-1-beta AlphaLISA Primary Screen; THP-1 LPS/ATP IL-1B secretion, AlphaLISA, 16 h; hits give low values; activity change, % at 57.5 µM; actives 4.7% (n = 360,000); in the data active = activity change below about -50%; inconclusive = mostly about -30% to -49%
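Secreted IL-1B measured by AlphaLISA bead assay after 16 h compound exposure of THP-1 cells; compounds (final up to 57.5 uM) added 1 h before LPS (250 ng/mL) and ATP (1.25 mM) stimulation; lower signal means less secretion.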
An asterisk follows results filed as active; ? = inconclusive; / = not tested or not shown; [ ] = another dose, or the depositor's remark. Unless noted, calls come from the whole dose curve; as a rule, active = well fitted curve in the direction sought with a large enough effect; inconclusive = small, poorly fitted or top-dose-only effect, or another doubt; inactive = no such curve, though single readings can be large; an effect the other way counts as inactive or inconclusive. Unless noted, % is set by controls: 0 for no effect and ±100 for the full control effect.

SMILES	TDP1 cell CPT	TDP1 cell noCPT	HT1080 IDH1KD tx	HT1080-NT tox	IL1B secr inh
COc1ccc(C(CC(=O)Nc2ccc(Br)cn2)N2Cc3ccccc3C2=O)cc1 (stereo unspecified)	5.2µM*	23µM*	/	/	/
COc1ccccc1Cc1c(C(C)(C)C)nc2cc(C)c(Br)c(C)n12	26µM*	16µM*	12%	16%	67
C=CCOc1ccccc1CNc1ccc2c(c1)OCCO2	15µM*	12µM*	?	?	-75*
O=C(O)c1ccccc1C1c2ccccc2Oc2ccccc21	31%	-3%	-5%	-5%	10
CC(=O)c1cccc(-c2cnc3c(NC=O)cc(-c4ccccc4)cn23)c1	?	21µM*	-7%	7%	103
CCn1ncc(Br)c1C(=O)Nc1ccccc1C(=O)OC	-13%	-19%	2%	1%	33
CCSC(=S)c1c(C)[nH]n(-c2ccccc2)c1=O	15µM*	13µM*	?	?	-22
O=C1NC2(CCCCC2)NN1c1ccccc1	1%	?	5.2µM*	?	17
CC1CCCN(C(=O)C2CCN(c3ncnc4c3nc3n4CCCCC3)CC2)C1 (stereo unspecified)	?	23µM*	0%	-7%	-3
COCCN(C(=O)CSc1nnc(-c2ccco2)n1C)c1c(N)n(CC(C)C)c(=O)[nH]c1=O	6%	-5%	-6%	6%	5
CCCCNC(=O)CSc1nc2cc3c(cc2c(=O)n1CCCC(=O)NCc1ccc2c(c1)OCO2)OCO3	-2%	0%	/	/	/
COC(=O)C[C@@H]1C=C[C@@H](NC(=O)c2ccccc2F)[C@@H](CO)O1	-5%	11%	14%	29%	10
CCOC(=O)c1[nH]c(C)c(C(=O)OC(C)C(=O)Nc2ncc(Cl)cc2Cl)c1C (stereo unspecified)	18µM*	?	-29%	-24%	-17
COc1ccc(CNC(=O)C2Cc3c(-c4ccccc4)ccnc3O2)cc1OC (stereo unspecified)	?	?	-3%	-19%	-12
Cc1cc(C)c2nc(N(Cc3cccnc3)C(=O)CCS(=O)(=O)c3ccccc3)sc2c1	4.6µM*	4.6µM*	/	/	/
Cc1ccc(OCCn2cnc3cc([N+](=O)[O-])ccc3c2=O)cc1	?	?	-25%	-12%	16
COc1ccc2[nH]c(=O)c(CN(Cc3cccs3)Cc3nnnn3Cc3ccccc3)cc2c1	?	?	?	-13%	-26
c1ccc(OCCN2CCN(C(c3ccccc3)c3ccccc3)CC2)cc1	?	15µM*	-14%	-13%	-22
COC(=O)CCCC1=CC2=CC(=O)C(C)(OC(=O)c3cccs3)C(=O)C2=CN1CCN1CCOCC1 (stereo unspecified)	0%	0%	3%	12%	16
Cc1cccc(-c2nc(CN3CCCC(C(=O)NC4CCC(C)CC4)C3)c(C)o2)c1 (stereo unspecified)	?	18µM*	-25%	-26%	1
Cc1ccc(COC(=O)c2cccc(S(=O)(=O)N3CCCCCC3)c2)cc1	-8%	-9%	10%	5%	21
CC1CCCN(C(=O)C2CCN(S(=O)(=O)c3cccc4nsnc34)CC2)C1 (stereo unspecified)	8%	-1%	0%	1%	13
Cc1cc(=O)[nH]c(N/N=C/c2ccc(F)cc2)n1	0%	0%	21%	25%	-1
CCOc1ccc(CNC(=O)c2ccccc2NC(=O)c2nsc3ccccc23)cc1	21µM*	18µM*	/	/	/
O=C(NCC1CCN(C(=O)c2ccc([N+](=O)[O-])cc2)CC1)C(=O)Nc1ccccc1	?	21µM*	11%	20%	20
SMILES	TDP1 cell CPT	TDP1 cell noCPT	HT1080 IDH1KD tx	HT1080-NT tox	IL1B secr inh
Cc1noc(C)c1C(=O)N1CCC2(CCCN(c3ccccn3)C2)CC1	-2%	?	/	/	/
CC(C)(C)n1ncc2c(=O)n(CC(=O)Nc3ccc(Cl)cc3)cnc21	?	?	-5%	-21%	39
CC1(C(=O)NS(=O)(=O)C2CC2)CCN(C(=O)c2cc3ccccc3s2)C1 (stereo unspecified)	-3%	23%	14%	2%	-7
CC(=O)Nc1ccc(S(=O)(=O)Nc2ccn(Cc3ccccc3Cl)n2)cc1	-16%	-12%	-3%	0%	7
O=C1c2ccc([N+](=O)[O-])cc2S(=O)(=O)N1Cc1ccccc1	15%	1%	-9%	2%	-94*
CCN(CC)c1ccc2cc(-c3nc(-c4ccccc4)no3)c(=O)oc2c1	?	5.8µM*	/	/	/
CC1CCCN(C(=O)C2CC(=O)N(c3ccc(Cl)cc3)C2)C1 (stereo unspecified)	-1%	?	-4%	13%	-6
BrC(/C=N/N1CCN(Cc2ccccc2)CC1)=C/c1ccccc1	13µM*	6.5µM*	7%	-6%	-82*
CCOc1ccc(-c2nnc(SCC(=O)c3ccccc3)n2-c2ccccc2)cc1	?	6.5µM*	/	/	/
Cc1cc(Cl)cc(C)c1OCCCCn1ccnc1	?	?	?	-27%	-26
CC1=NN(c2ccccc2)C(=O)C1/C=C1\NC(=S)NC1=O (stereo unspecified)	1%	0%	15%	5%	18
Cc1ccc(S(=O)(=O)N2CCN(C(=O)c3cc(S(=O)(=O)N(C)C)ccc3N3CCCC3)CC2)cc1	-12%	-29%	5%	2%	-16
Cc1c(Br)cc(C(=O)NC2CCCCC2)c(C)c1C	?	-29%	6%	2%	16
CC(=O)C1=CCC(c2ccc(Cl)c(Cl)c2)N(S(=O)(=O)c2ccc(C)cc2)C1 (stereo unspecified)	?	15µM*	?	?	-84*
O=C1CC(N2CCN(c3ccccn3)CC2)C(=O)N1CC(c1ccccc1)c1ccccc1 (stereo unspecified)	23µM*	?	-20%	-21%	17
COc1ccc(OC)c(/C=C/C(=O)OCC(=O)N2CCCC2)c1	-1%	-4%	0%	9%	-9
O=C(Nc1ncc(Cc2cccc(Cl)c2)s1)C1=NCCN1	16µM*	?	0%	20µM*	-4
O=C(NCCC1CCCCN1S(=O)(=O)c1cccs1)C(=O)Nc1cccc(F)c1 (stereo unspecified)	23µM*	15µM*	-11%	2%	8
Brc1ccc(CSc2nnc(-c3cnccn3)n2Cc2ccco2)cc1	?	15µM*	0%	5%	6
COc1ccc(C(C)C)cc1-c1cc(C(=O)NCc2cccc(C(F)(F)F)c2)[nH]n1	?	?	3%	-2%	1

Bioassay records (PubChem)
